Four molecules from PubChem BioAssay (EPA / NIEHS) can be followed below.

The structures appear in SMILES notation. Results filed as inconclusive are left out. Calls of active or inactive are those of the source. How the source made its calls, unless noted: active means hit-call score of the fitted dose curve at least 0.9, where 1 is the maximum; inactive means score below 0.9.

For assay [1], the target named is Myc proto-oncogene protein (Homo sapiens) (UniProt P01106). The assay is described as follows: ATG_Myc_CIS: Attagene CIS-FACTORIAL HepG2 Assay for human Myelocytomatosis (Myc) Proto-Oncogene Transcription Factor (AID 2282990). Conditions: HepG2, Attagene cis-reporter transcription factor activity; actives raise or lower the signal. The essentials:
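HepG2, transient MRTU transfection (cis promoters, endogenous TFs); 24 h dosing; TriZol RNA → oligo(dT) RT → PCR → 6-FAM primer extension → HpaI cut → CE. Bidirectional fit vs DMSO.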

Assay [2] can be described thus: ATG_NF_kB_CIS: Attagene CIS-FACTORIAL HepG2 Assay for human Nuclear Factor Kappa B (NF-kB) (AID 2282991). The note with it: HepG2 Attagene cis-factorial NF-kB reporter mRNA; actives raise or lower the signal. The essentials:
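Fluorescence of labelled RT-PCR products separated by capillary electrophoresis gives reporter mRNA levels from transfected HepG2 cells exposed 24 h; values are fitted in both directions relative to DMSO.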

A short description of assay [3]: ATG_NRF2_ARE_CIS: Attagene CIS-FACTORIAL HepG2 Assay for human Nuclear Factor Erythroid 2 Related Factor 2 (NFR2) response to Antioxidant Response Elements (ARE) (AID 2282992). Conditions: HepG2 Attagene ARE/NRF2 reporter, transcription factor activity; actives raise or lower the signal. The essentials:
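Multiplexed reporter mRNA profiling in HepG2 after a 24 h chemical exposure. Curves fitted in both directions relative to DMSO negative control.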

Assay [4] can be described thus: ATG_Oct_MLP_CIS: Attagene CIS-FACTORIAL HepG2 Assay for human Octamer-Binding Transcription Factor (Oct) (AID 2282993). The note with it: HepG2 Attagene cis-factorial Oct reporter, mRNA; actives raise or lower the signal. The essentials: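 Cells of the HepG2 line express promoter-controlled reporter sequences whose mRNA levels, after 24 h treatment, are measured by RT-PCR and capillary electrophoresis. Increases and decreases are scored relative to DMSO.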

In assay [5] the target is Cellular tumor antigen p53 (Homo sapiens) (UniProt P04637). As to the kind of experiment: ATG_p53_CIS: Attagene CIS-FACTORIAL HepG2 Assay for human p53 Transcription Factor (AID 2282994). The note with it: HepG2 p53 cis-element reporter, Attagene mRNA; actives raise or lower the signal. The procedure, abridged: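 Multiplexed reporter mRNA assay in human HepG2 liver cells; cis-regulated units report endogenous factor activity. Values come from bidirectional curve fitting against DMSO negative control after 24 h treatment.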
Sequence of Cellular tumor antigen p53 (Homo sapiens) (P04637 whole entry, looked up): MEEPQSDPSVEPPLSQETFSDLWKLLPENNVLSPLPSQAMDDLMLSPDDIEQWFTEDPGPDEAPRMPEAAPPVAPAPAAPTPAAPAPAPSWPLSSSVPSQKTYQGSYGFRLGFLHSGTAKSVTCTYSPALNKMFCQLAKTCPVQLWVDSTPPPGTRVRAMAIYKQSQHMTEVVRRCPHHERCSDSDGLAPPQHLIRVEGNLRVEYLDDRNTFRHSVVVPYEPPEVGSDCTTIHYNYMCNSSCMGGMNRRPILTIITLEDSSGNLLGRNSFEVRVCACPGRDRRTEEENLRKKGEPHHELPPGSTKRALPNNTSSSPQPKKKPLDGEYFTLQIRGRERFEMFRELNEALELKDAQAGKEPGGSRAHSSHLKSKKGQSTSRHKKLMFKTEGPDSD

Assay [6] can be described thus: BSK_3C_TissueFactor: BioMAP Diversity Plus: 3C Assay for Tissue Factor Biomarker Activity (AID 2282997). Conditions: BioMAP 3C HUVEC, tissue factor biomarker readout; actives raise or lower the signal. The essentials: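 ELISA read-out of Tissue Factor levels on human umbilical vein endothelium collected 24 h after chemical dosing. Gain or loss of signal was fitted relative to DMSO.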

A short description of assay [7]: BSK_3C_uPAR: BioMAP Diversity Plus: 3C Assay for Urokinase-type plasminogen activator receptor (uPAR) Biomarker Activity (AID 2282998). The note with it: BioMAP 3C HUVEC, uPAR biomarker ELISA; actives raise or lower the signal. The procedure, abridged:
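Endothelial primary cells of human umbilical vein origin received test chemical; 24 h later uPAR was assayed by ELISA. Fitting was bidirectional, DMSO as negative control.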

Assay [8] in a line: BSK_3C_VCAM1: BioMAP Diversity Plus: 3C Assay for Vascular cell adhesion molecule 1 (VCAM1) Biomarker Activity (AID 2282999). Conditions: BioMAP 3C HUVEC, VCAM1 ELISA, cytokine-stimulated; actives raise or lower the signal. The procedure, abridged: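 Endothelial cells from human umbilical vein are treated with test chemical. At 24 h, VCAM-1 is measured by ELISA, and responses in either direction are fitted relative to DMSO.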

Assay [9] is described as follows: BSK_4H_Eotaxin3: BioMAP Diversity Plus: 4H Assay for Eotaxin 3 Biomarker Activity (AID 2283000). Conditions: primary human endothelial cells (HUVEC); actives raise or lower the signal. The procedure, abridged: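 Chemicals were added to human umbilical vein endothelium cultures, and Eotaxin-3 was quantified by ELISA at 24 h. Values were derived by bidirectional fitting with DMSO serving as negative control and activity baseline.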

In assay [10] the target is human Peroxisome Proliferator-activated Receptor alpha (PPARa), PPARA (gene 5465) (UniProt Q07869). As to the kind of experiment: ATG_PPARa_TRANS: Attagene TRANS-FACTORIAL HepG2 Assay for human Peroxisome Proliferator-activated Receptor alpha (PPARa) (AID 2283001; active means hit-call score of the fitted dose curve at least 0.9, where 1 is the maximum;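 on AC50: potency for gain of reporter signal over DMSO so agonist or activator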). The procedure, abridged:
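Reporter transcripts from GAL4-UAS units in transfected HepG2 were quantified 24 h after dosing. Detection used reverse transcription, PCR, fluorescent primer extension and capillary electrophoresis, with DMSO as baseline.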

The target of assay [11] is human Peroxisome Proliferator-activated Receptor delta (PPARd), PPARD (gene 5467) (UniProt Q03181). As to the kind of experiment: ATG_PPARd_TRANS: Attagene TRANS-FACTORIAL HepG2 Assay for human Peroxisome Proliferator-activated Receptor delta (PPARd) (AID 2283002; active means hit-call score of the fitted dose curve at least 0.9, where 1 is the maximum). The essentials:
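Transient HepG2 transfection (multiple GAL4-UAS RTUs, chimeric receptor-Gal4); 24 h dosing; total RNA → oligo(dT) RT → PCR → 6-FAM primer extension → HpaI cut → CE. Positive direction vs DMSO.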

Read-out in assay [12]: Intercellular Adhesion Molecule 1 (ICAM1), ICAM1 (gene 3383)
As to the kind of experiment: BSK_3C_ICAM1: BioMAP Diversity Plus: 3C Assay for Intercellular Adhesion Molecule 1 (ICAM1) Biomarker Activity (AID 2283003). Conditions: primary human endothelial cells (HUVEC); actives raise or lower the signal. The essentials:
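Primary human umbilical vein endothelial cells in the BioMAP 3C system were exposed to chemicals for 24 h, then ICAM-1 was quantified by ELISA. Activity was fitted bidirectionally against the DMSO negative control baseline.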

A short description of assay [13]: BSK_3C_Proliferation: Cell Proliferation Assessment in the BioMAP Diversity Plus: 3C Assay (AID 2283006).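 On AC50: potency may reflect either rise or fall in cell number versus DMSO.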 Conditions: primary human endothelial cells (HUVEC). The procedure, abridged:
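Human umbilical vein endothelial cells were grown sub-confluent and exposed to chemical for 48 h, then fixed with 10% TCA and stained with 0.1% sulforhodamine B; absorbance at 560 nm gave relative cell number, fitted bidirectionally against DMSO baseline.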

In assay [14] the target is Peroxisome proliferator-activated receptor gamma (Homo sapiens) (UniProt P37231). As to the kind of experiment: ATG_PPARg_TRANS: Attagene TRANS-FACTORIAL HepG2 Assay for human Peroxisome Proliferator-activated Receptor-gamma (PPARg) (AID 2283007; active means hit-call score of the fitted dose curve at least 0.9, where 1 is the maximum). The essentials:
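Twenty-four hours after chemical dosing of transiently transfected HepG2 cells, isolated RNA was converted to cDNA, reporter sequences amplified and 6-FAM-labelled, then HpaI-digested and analysed by capillary electrophoresis. Signal increase against DMSO was fitted.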

Assay [15] addresses human RAR-related Orphan Receptor beta (RORb), RORB (gene 6096) (UniProt Q92753). As to the kind of experiment: ATG_RORb_TRANS: Attagene TRANS-FACTORIAL HepG2 Assay for human RAR-related Orphan Receptor beta (RORb) (AID 2283010; active means hit-call score of the fitted dose curve at least 0.9, where 1 is the maximum;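 on AC50: potency for increased reporter mRNA meaning activation of RORb-Gal4 chimera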). The procedure, abridged: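 HepG2 cells were transiently transfected with multiplexed GAL4-UAS reporter units expressing chimeric nuclear receptor–GAL4 proteins, then dosed for 24 h. Reporter mRNA was quantified by RT-PCR with fluorescent labelling and capillary electrophoresis; gain of signal was fitted relative to DMSO.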

In assay [16] the target is Retinoic acid receptor alpha (Homo sapiens) (UniProt P10276). As to the kind of experiment: ATG_RARa_TRANS: Attagene TRANS-FACTORIAL HepG2 Assay for human Retinoic Acid Receptor alpha (RARa) (AID 2283005; active means hit-call score of the fitted dose curve at least 0.9, where 1 is the maximum). The essentials:
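Reporter transcripts, measured by RT-PCR with fluorescent labeling and capillary electrophoresis after 24 h dosing, reflect activity of an exogenous human RARa–GAL4 fusion in transiently transfected HepG2. Fitted for increase relative to DMSO.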

The target of assay [17] is Nuclear receptor subfamily 1 group I member 2 (Homo sapiens) (UniProt O75469). The assay is described as follows: ATG_PXR_TRANS: Attagene TRANS-FACTORIAL HepG2 Assay for human Pregnane X Receptor (PXR) (AID 2283008; active means hit-call score of the fitted dose curve at least 0.9, where 1 is the maximum). The procedure, abridged: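 Measures mRNA induction of a GAL4-UAS-driven reporter in human HepG2 cells transiently expressing PXR fused to Gal4, following 24 h treatment. DMSO served as negative control and baseline.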
Sequence of Nuclear receptor subfamily 1 group I member 2 (Homo sapiens) (O75469 whole entry, looked up, the tested form may be a part): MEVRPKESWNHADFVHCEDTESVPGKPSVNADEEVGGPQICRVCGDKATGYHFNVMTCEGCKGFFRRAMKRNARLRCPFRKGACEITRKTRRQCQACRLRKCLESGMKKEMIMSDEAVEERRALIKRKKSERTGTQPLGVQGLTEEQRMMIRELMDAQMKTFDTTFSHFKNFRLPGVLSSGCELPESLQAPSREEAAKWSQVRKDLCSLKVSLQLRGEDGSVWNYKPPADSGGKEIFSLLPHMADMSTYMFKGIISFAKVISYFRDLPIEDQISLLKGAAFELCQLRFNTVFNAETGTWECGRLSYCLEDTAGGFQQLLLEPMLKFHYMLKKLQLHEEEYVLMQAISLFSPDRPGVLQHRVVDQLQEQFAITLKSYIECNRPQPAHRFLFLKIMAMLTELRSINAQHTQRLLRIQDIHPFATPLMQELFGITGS

Assay [18] addresses human Retinoic Acid Receptor gamma (RARg), RARG (gene 5916) (UniProt P13631). As to the kind of experiment: ATG_RARg_TRANS: Attagene TRANS-FACTORIAL HepG2 Assay for human Retinoic Acid Receptor gamma (RARg) (AID 2283009; active means hit-call score of the fitted dose curve at least 0.9, where 1 is the maximum;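 on AC50: AC50 is for reporter induction above DMSO meaning RARg activation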). The essentials: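 HepG2 cells transiently transfected with multiplexed reporter units expressing chimeric RARg-GAL4 and GAL4-UAS-driven reporters; 24 h compound exposure. Reporter mRNA quantified by RT-PCR with fluorescent labelling and capillary electrophoresis; gain-of-signal fitted relative to DMSO baseline.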

Assay [19] deals with Retinoic acid receptor RXR-alpha (Homo sapiens) (UniProt P19793). The assay is described as follows: ATG_RXRa_TRANS: Attagene TRANS-FACTORIAL HepG2 Assay for human Retinoid X Receptor alpha (RXRa) (AID 2283012; active means hit-call score of the fitted dose curve at least 0.9, where 1 is the maximum). The essentials:
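HepG2 cells transiently transfected with multiplexed GAL4-UAS reporter units and chimeric NR-GAL4 fusions, dosed 24 h. Reporter mRNA measured by RT-PCR, FAM labelling, HpaI digestion and capillary electrophoresis; gain-of-signal fitted relative to DMSO baseline.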

Assay [20] has as its target human RAR-related Orphan Receptor gamma (RORg), RORC (gene 6097) (UniProt P51449). As to the kind of experiment: ATG_RORg_TRANS: Attagene TRANS-FACTORIAL HepG2 Assay for human RAR-related Orphan Receptor gamma (RORg) (AID 2283011; active means hit-call score of the fitted dose curve at least 0.9, where 1 is the maximum). The procedure, abridged: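 First, HepG2 liver cells were transfected with GAL4-UAS-driven reporter constructs and the RORg-Gal4 fusion. Next, they were treated with chemical for 24 h. Finally, reporter mRNA was quantified by RT-PCR and capillary electrophoresis, with upward activity fitted against DMSO.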

Sequence of human Peroxisome Proliferator-activated Receptor alpha (PPARa), PPARA (gene 5465) (Q07869 whole entry, looked up, the tested form may be a part): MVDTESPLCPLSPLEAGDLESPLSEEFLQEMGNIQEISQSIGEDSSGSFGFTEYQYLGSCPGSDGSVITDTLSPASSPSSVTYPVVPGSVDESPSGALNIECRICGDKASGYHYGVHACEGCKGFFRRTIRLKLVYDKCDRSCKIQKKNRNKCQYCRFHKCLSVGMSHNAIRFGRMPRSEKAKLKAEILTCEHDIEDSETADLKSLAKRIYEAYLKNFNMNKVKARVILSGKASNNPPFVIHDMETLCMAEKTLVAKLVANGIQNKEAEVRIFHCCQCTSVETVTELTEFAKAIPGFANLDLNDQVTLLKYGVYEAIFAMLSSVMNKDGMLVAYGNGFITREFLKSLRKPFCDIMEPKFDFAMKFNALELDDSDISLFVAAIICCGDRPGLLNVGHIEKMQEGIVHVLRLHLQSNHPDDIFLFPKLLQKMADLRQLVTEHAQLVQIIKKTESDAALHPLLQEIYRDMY
Sequence of Myc proto-oncogene protein (Homo sapiens) (P01106 whole entry, looked up): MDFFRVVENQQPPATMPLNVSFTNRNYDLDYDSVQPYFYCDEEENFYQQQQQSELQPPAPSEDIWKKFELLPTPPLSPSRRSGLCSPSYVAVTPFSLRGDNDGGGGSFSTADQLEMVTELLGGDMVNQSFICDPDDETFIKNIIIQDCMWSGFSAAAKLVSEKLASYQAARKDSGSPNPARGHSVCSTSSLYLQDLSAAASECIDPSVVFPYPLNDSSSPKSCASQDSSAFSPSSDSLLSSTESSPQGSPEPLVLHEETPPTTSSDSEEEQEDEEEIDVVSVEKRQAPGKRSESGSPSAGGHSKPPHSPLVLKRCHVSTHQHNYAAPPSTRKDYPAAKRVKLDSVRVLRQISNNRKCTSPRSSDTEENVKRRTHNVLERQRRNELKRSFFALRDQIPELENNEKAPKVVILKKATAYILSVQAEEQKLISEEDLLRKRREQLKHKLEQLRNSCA
Sequence of Retinoic acid receptor RXR-alpha (Homo sapiens) (P19793 whole entry, looked up, the tested form may be a part): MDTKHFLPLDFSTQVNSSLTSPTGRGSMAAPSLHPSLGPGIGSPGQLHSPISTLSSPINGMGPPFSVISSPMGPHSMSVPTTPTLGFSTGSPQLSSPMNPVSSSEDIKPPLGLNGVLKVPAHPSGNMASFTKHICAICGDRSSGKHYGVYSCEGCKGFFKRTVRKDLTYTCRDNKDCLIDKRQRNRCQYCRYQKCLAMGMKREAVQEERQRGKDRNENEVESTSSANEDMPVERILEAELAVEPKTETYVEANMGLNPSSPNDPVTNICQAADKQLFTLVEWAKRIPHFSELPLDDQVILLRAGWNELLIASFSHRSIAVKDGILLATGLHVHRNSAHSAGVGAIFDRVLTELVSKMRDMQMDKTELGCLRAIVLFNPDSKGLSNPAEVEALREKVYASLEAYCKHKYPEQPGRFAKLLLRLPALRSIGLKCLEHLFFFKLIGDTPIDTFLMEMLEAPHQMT
Sequence of human Peroxisome Proliferator-activated Receptor delta (PPARd), PPARD (gene 5467) (Q03181 whole entry, looked up, the tested form may be a part): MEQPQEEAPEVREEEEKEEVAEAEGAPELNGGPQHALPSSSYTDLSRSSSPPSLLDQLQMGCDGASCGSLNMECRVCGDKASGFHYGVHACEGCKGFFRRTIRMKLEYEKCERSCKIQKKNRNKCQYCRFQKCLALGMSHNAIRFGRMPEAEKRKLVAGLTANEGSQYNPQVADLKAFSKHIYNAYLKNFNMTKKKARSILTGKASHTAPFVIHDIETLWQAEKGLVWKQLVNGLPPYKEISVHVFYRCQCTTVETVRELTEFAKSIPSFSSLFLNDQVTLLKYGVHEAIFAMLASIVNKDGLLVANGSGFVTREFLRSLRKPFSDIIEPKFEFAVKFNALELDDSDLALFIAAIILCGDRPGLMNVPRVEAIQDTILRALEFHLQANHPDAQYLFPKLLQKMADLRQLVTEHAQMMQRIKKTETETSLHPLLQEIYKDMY
Sequence of human RAR-related Orphan Receptor beta (RORb), RORB (gene 6096) (Q92753 whole entry, looked up, the tested form may be a part): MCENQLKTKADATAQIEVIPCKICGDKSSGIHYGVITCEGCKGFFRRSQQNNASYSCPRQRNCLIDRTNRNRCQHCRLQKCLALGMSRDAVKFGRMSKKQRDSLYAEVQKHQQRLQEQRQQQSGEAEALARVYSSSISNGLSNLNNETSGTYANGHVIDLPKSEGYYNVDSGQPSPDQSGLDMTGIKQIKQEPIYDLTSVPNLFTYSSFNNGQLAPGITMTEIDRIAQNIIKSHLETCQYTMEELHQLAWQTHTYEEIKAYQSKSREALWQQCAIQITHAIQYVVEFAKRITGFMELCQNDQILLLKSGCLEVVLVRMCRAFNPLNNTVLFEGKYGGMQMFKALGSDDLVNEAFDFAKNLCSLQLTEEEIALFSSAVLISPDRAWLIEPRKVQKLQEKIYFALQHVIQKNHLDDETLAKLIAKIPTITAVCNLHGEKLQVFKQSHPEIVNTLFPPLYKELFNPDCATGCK
Sequence of Peroxisome proliferator-activated receptor gamma (Homo sapiens) (P37231 whole entry, looked up): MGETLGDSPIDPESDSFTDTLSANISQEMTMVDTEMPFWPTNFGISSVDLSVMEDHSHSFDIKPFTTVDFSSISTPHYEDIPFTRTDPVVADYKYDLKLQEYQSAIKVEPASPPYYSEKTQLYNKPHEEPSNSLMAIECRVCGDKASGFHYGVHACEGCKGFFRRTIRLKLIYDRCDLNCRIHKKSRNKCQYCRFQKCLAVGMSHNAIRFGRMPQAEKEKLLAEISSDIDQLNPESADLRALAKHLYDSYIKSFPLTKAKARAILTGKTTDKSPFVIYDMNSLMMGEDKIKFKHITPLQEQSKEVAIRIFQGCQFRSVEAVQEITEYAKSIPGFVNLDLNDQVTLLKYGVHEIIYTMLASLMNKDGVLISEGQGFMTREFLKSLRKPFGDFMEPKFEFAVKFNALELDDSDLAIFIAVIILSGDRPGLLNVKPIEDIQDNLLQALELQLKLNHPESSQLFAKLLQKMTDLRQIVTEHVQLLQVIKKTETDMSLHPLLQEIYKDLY
Sequence of human Retinoic Acid Receptor gamma (RARg), RARG (gene 5916) (P13631 whole entry, looked up, the tested form may be a part): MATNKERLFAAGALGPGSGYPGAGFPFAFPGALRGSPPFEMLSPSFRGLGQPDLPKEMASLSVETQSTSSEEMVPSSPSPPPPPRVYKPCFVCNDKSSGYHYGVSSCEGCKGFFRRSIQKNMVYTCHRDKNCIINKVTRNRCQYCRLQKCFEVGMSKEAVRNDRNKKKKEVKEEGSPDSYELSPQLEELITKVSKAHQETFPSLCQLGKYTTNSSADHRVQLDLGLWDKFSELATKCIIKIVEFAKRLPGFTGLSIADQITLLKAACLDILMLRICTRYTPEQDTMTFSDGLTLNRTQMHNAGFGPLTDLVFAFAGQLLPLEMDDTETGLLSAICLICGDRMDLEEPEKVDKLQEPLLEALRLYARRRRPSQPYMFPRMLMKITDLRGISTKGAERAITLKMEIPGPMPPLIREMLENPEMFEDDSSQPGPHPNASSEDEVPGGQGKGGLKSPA
Sequence of Retinoic acid receptor alpha (Homo sapiens) (P10276 whole entry, looked up, the tested form may be a part): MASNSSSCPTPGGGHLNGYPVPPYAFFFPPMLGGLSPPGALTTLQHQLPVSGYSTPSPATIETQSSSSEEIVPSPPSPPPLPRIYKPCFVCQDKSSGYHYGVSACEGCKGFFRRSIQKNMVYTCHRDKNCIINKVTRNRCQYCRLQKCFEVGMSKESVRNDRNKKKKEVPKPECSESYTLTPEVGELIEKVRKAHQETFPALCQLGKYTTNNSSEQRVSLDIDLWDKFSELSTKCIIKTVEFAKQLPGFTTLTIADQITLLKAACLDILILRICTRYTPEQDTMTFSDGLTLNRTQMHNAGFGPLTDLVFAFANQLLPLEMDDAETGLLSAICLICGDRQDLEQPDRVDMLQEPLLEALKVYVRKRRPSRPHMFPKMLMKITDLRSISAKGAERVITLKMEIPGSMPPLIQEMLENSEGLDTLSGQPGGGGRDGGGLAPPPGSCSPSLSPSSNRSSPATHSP

Take `CC(C)(OO)c1ccccc1`: the molecule was classed as inactive in assay [1], in [2], in assay [3], in assay [4], in assay [5] and in assay [6]. The result in [7], in [8], in assay [9], in [10], in assay [11] and in [12] was inactive. The result in assay [13], in assay [14] and in assay [15] was inactive.

Take `CCC(C)(C)c1ccc(O)c(C(C)(C)CC)c1`: the result in [1], in assay [2], in assay [4], in assay [5] and in assay [16] was inactive. The AC50 in assay [3] is 11.1 µM (active); in assay [6], 12 µM (active); in assay [7], 8.8 µM (active); in assay [8], 11.5 µM (active); in [9] it was 11.1 µM (active); in assay [10], 55.2 µM (active). The AC50 was 52 µM (active) in assay [11]; 12.4 µM (active) in [12]; 8.85 µM (active) in assay [13]; 12.6 µM (active) in assay [17]; 27.4 µM (active) in [18]; 27.3 µM (active) in assay [15]. Further, the AC50 in assay [19] is 33.4 µM (active).

Take `CN(C)N=O`: the result in assay [1], in assay [2], in assay [3], in assay [4], in assay [5] and in [6] was inactive. Besides, the result in assay [7], in [8], in assay [9], in [10], in assay [12] and in assay [13] was inactive. The result in assay [17], in assay [18] and in assay [19] was inactive.

As for `O=C(Nc1ccc2[nH]ccc2c1)c1cc2cc(F)ccc2n1Cc1cccc(F)c1`, the AC50 in assay [1] is 16.6 µM (active); in assay [2], 7.2 µM (active); in assay [3], 8.08 µM (active); in assay [4], 11 µM (active); in assay [6], 8.59 µM (active); in assay [7] it was 7.15 µM (active). Moreover, the AC50 was 11.7 µM (active) in [8], 11.1 µM (active) in assay [9], 13.7 µM (active) in assay [12] and 3.44 µM (active) in [13]. Besides, the call in assay [5], in [11], in assay [14], in [17], in assay [20] and in assay [19] was inactive.
